# In PubChem BioAssay (NCI):
# About 83,000 compounds went through this panel and 20% of them were active in at least one assay; those are over-represented in the sample as a whole.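 Treatment: one concentration, 48 hours, 96-well format. Scoring: percent growth, with anything below 10 considered active.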 A number with no mark means an inactive call. Activity calls are given as the source filed them.
# Assays:
# Assay in all cases: NCI-60 one-dose screen, 48 h (100 = growth as untreated, 0 = no growth, -100 = all killed)
# Conditions in all cases: 10 µM unless noted
# DU-145 prostate = system: DU-145 prostate
# K-562 leukemia = system: K-562 leukemia
# MALME-3M melanoma = system: MALME-3M melanoma
# MDA-MB-231 breast = system: MDA-MB-231 breast
# RXF 393 renal = system: RXF 393 renal
# SF-268 CNS = system: SF-268 CNS
# SF-295 CNS = system: SF-295 CNS
# SF-539 CNS = system: SF-539 CNS
# UACC-257 melanoma = system: UACC-257 melanoma
# M14 melanoma = system: M14 melanoma
# HCT-15 colon = system: HCT-15 colon
# HT29 colon = system: HT29 colon
# SNB-75 CNS = system: SNB-75 CNS
# SNB-19 CNS = system: SNB-19 CNS
# U251 CNS = system: U251 CNS
# PC-3 prostate = system: PC-3 prostate
# SK-MEL-5 melanoma = system: SK-MEL-5 melanoma
# UACC-62 melanoma = system: UACC-62 melanoma
# LOX IMVI melanoma = system: LOX IMVI melanoma
# SK-MEL-28 melanoma = system: SK-MEL-28 melanoma
Structure (SMILES),growth (DU-145 prostate) [%],growth (K-562 leukemia),growth (MALME-3M melanoma),growth (MDA-MB-231 breast),growth (RXF 393 renal),growth (SF-268 CNS),growth (SF-295 CNS) [%],growth (SF-539 CNS),growth (UACC-257 melanoma),growth (M14 melanoma),growth (HCT-15 colon),growth (HT29 colon),growth (SNB-75 CNS),growth (SNB-19 CNS) [%],growth (U251 CNS) [%],growth (PC-3 prostate),growth (SK-MEL-5 melanoma),growth (UACC-62 melanoma),growth (LOX IMVI melanoma),growth (SK-MEL-28 melanoma)
Nc1nn(C(=O)Nc2ccc(Cc3ccccc3)cc2)c2ccc(Cl)cc12,85.6,3.86% (active),55.9%,59.7%,93.3%,81.4%,27,-19.2% (active),42.1%,37.2%,36.6%,74%,122%,83.4,65.9,74.7%,35.9%,13.3%,39%,106%
COc1ccc2c(c1)c(-c1ccc(-c3cn(C)c4ccc(OC)cc34)o1)cn2C,107,2.25% (active),80.6%,69.1%,66.8%,71.8%,62.2,18%,90%,71.2%,56.2%,72.7%,71.4%,33.3,15,3% (active),-2.83% (active),12.4%,53.2%,83.6%
c1ccc(CO[C@H]2CO[C@H]3[C@@H]2OC[C@@H]3Oc2ccc(Nc3ncnc4ccsc34)cc2)cc1,89,62.1%,53.4%,71.7%,83.1%,78%,63.3,73.1%,78%,79.5%,78.7%,81.9%,87.5%,82.7,81.9,80.3%,9.33% (active),59.9%,78.8%,88.9%
Nc1nc2ccccc2c2c(=O)c3cc(F)ccc3sc12,104,107%,96.5%,100%,104%,103%,100,104%,104%,99.6%,98.6%,99.8%,93.1%,101,105,103%,98.5%,102%,99.6%,103%
NC(=O)Nc1ccc2ncnc(Nc3ccc(Cl)cc3)c2c1,52,71.4%,117%,89.3%,93.7%,79.7%,90.7,95.7%,100%,107%,93.1%,91.6%,95%,78.6,95.7,79%,89.2%,87.9%,95.5%,106%
COc1cc(/C=N/NC(=O)c2ccc(C)nc2)cc(OC)c1OC,114,52.2%,97.3%,107%,90%,104%,97.4,97.6%,74.3%,108%,97.2%,103%,79.4%,108,102,98.1%,96.3%,86.7%,94.8%,117%
O=C1COCCN1c1ccc(NCc2cn(C(=O)c3ccc(Cl)cc3)c3ccccc23)cc1,84.2,28.3%,78.1%,118%,8.91% (active),98%,47.2,93.4%,33.6%,74.1%,54.9%,44.5%,59.6%,91.7,50.9,71.4%,25.1%,-41.1% (active),77.1%,97%
O=C(Oc1cccc2ccccc12)Oc1cccc2ccccc12,104,103%,98%,94.2%,115%,75.3%,109,101%,127%,96.2%,106%,118%,94.6%,103,103,71.6%,106%,103%,99.2%,118%
Cc1ccc2sc3c(NCCN)nc4ccccc4c3c(=O)c2c1,64.1,0.362% (active),102%,41.7%,89.8%,74.5%,105,70.8%,108%,86.7%,29%,10.8%,77.2%,81,49.7,79.5%,95.6%,99.4%,15.6%,111%
Cn1cc(-c2ccc3cc(-c4ccc(CC(=O)Nc5cc(C(C)(C)C)nn5C)cc4)cnc3c2)cn1,14.8,13.8%,-9.19% (active),-15% (active),-18.6% (active),17.4%,16.7,15.7%,13.1%,11.1%,5.84% (active),22.6%,3.79% (active),29.2,20.1,3.81% (active),-35.4% (active),-16.6% (active),14.1%,16.7%
Cc1ccc(S(=O)(=O)Oc2ccc(NC(=O)c3ccc(Cl)cc3)cc2)cc1,105,92.8%,100%,97%,115%,94.4%,93.4,93.7%,111%,94.3%,88.8%,94.9%,98.7%,94.2,97.1,93.2%,99.9%,95.8%,95.1%,108%
Cc1ccc(-c2nc(SCC(=O)Nc3nc(-c4ccc(Cl)cc4)cs3)[nH]c(=O)c2C#N)cc1,103,97.1%,109%,110%,114%,98.1%,101,117%,88%,91.7%,90.2%,95.9%,87.4%,108,94,90.3%,102%,90.5%,108%,108%
COc1ccc(-c2cnc3ccccc3n2)cc1,106,97.5%,103%,92.7%,108%,94.6%,98.8,90.6%,104%,100%,99.9%,118%,72.4%,93.6,86.3,98%,101%,91.6%,101%,104%
COc1cc(OCc2cccc(-c3ccc(C(O)c4nccs4)cc3)c2C)cc(OC)c1CNCCNC(C)=O (stereo not given),111,77.2%,86%,101%,107%,97.5%,103,101%,99%,99.6%,97.7%,92.9%,85%,94.9,91.1,90.2%,91.8%,90%,94.8%,94.8%
CNC(C)[C@H]1CCC2C3CCC4C[C@@H](N(C)C(=O)c5ccccc5)CC[C@]4(C)C3CC[C@@]21C (stereo not given in full),61.4,-2.77% (active),-42.1% (active),-1.29% (active),-67% (active),-9.75% (active),24.3,-61.2% (active),-12.6% (active),-36.6% (active),-42.2% (active),-33.3% (active),15.5%,66.6,29.9,16.3%,-74.2% (active),-66% (active),-52.2% (active),-71.4% (active)
NC1=C(c2nn[nH]n2)C(c2ccccc2Cl)c2ccc3ccccc3c2O1 (stereo not given),93.4,22.6%,64%,63.7%,79.3%,73.2%,88.9,79.2%,84.7%,61.3%,46.8%,132%,56.7%,79.2,77.8,57.5%,58%,71.2%,77.8%,75.6%
